In PubChem BioAssay (Tox21):
Results filed as inconclusive are left out. Entries that show only a call come without a potency. The source holds several records for some structures; these can differ, active in one and inactive in another. The source made the active and inactive calls. The call rests on the fitted dose curve; in most records, active means well fitted cell-killing curve with a large enough effect in the repeat runs; inconclusive means weak or mixed curves, or effect the other way; inactive means flat fitted curve, though single readings scatter. Residues, ends and D or L forms follow the SMILES beside them.

Experiment: qHTS assay to identify small molecule agonists of the TGF-beta/Smad signaling pathway - cell viability counter screen (AID 1346829); further: nearly all actives have a fitted effect of over 45% in size
Details: SBE-bla HEK293T viability, CellTiter-Glo luminescence, 5 h; series mostly up to 76.8 µM
Text: National Center for Advancing Translational Sciences [NCATS]
NIH Chemical Genomics Center [NCGC]
U.S. Environmental Protection Agency [EPA]
National Institutes of Environmental Health Sciences [NIEHS]
National Toxicology Program [NTP]
U.S. Food and Drug Administration [FDA]
Transforming growth factor beta (TGF-beta) superfamily consists of a large number of structurally related dimeric proteins that act as hormones or local mediators in regulating a wide range of biological functions. This superfamily includes TGF-betas themselves, the bone morphogenetic proteins (BMPs) and the activins. These ligands induce oligomerization of serine/threonine receptor kinases and phosphorylate the cytoplasmic signaling molecules of Smad protein family. CellSensor SBE-bla HEK 293T cell line (Life Technologies, Carlsbad, CA), responsive to TGF-beta was used to screen Tox21 10K compound library for identification of agonists/antagonists of the Smad signaling pathway. This cell line contains a beta-lactamase reporter gene under control of the Smad binding element (SBE) stably integrated into HEK 293T cells. Also cytotoxicity of the compounds was tested in parallel by measuring the cell viability using CellTiter-Glo assay system in the same wells.
Tox21 Assay Protocol Summary:
SBE-bla HEK 293T cells were dispensed at 4,000/well in 6 uL of assay medium into black wall/clear-bottom 1536-well plates using a Multidrop Combi (ThermoFisher Scientific, Waltham, MA) dispenser. After the assay plates were incubated at 37 C and 5% CO2 for an overnight, 23 nL of compounds dissolved in DMSO, positive controls or DMSO only was transferred to the assay plate by a Pintool station (Kalypsys, San Diego, CA). The assay plates were incubated at 37 C and 5% CO2 for 5 hr. One uL of LiveBLAzer B/G FRET substrate (Life Technologies) was added using a Flying Reagent Dispenser (FRD, Aurora Discovery, San Diego, CA) and the plates were incubated at room temperature for 2 hr. Fluorescence intensity (405 nm excitation, 460 nm and 530 nm emissions) was measured using an Envision plate reader (PerkinElmer, Shelton, CT). For cytotoxicity read, 4 uL of CellTiter-Glo reagent (Promega Corporation, Madison, WI) was added to each well of the assay plates using FRD. After 30min incubation at room temperature, the luminescence intensity was measured using ViewLux plate reader (PerkinElmer).
Potency means the concentration at half of the fitted maximal effect.

SMILES	Potency
Cn1c(=O)c2[nH]cnc2n(C)c1=O	inactive
Cc1ccc(S(=O)(=O)NC(=O)NN2CCCCCC2)cc1	inactive
OC(Cn1cncn1)(Cn1cncn1)c1ccc(F)cc1F	inactive
Cc1cn([C@H]2C[C@H](N=[N+]=[N-])[C@@H](CO)O2)c(=O)[nH]c1=O	inactive
O=C(C1CCCCC1)N1CC(=O)N2CCc3ccccc3C2C1 (stereo not given)	inactive
NC(=O)c1cnccn1	inactive
Cc1ccc(O)cc1	inactive
O=C(O)c1cc(N=Nc2ccc(S(=O)(=O)Nc3ccccn3)cc2)ccc1O	inactive
CCCCC(CC)COC(=O)/C=C/c1ccc(OC)cc1 (stereo not given)	inactive
CCOc1ccc(NC(=O)CC(C)O)cc1 (stereo not given)	inactive
CC(C)(Oc1ccc(C2CC2(Cl)Cl)cc1)C(=O)O (stereo not given)	inactive
C/C=C/c1ccc(OC)cc1	inactive
Nc1ccn([C@H]2CC[C@@H](CO)O2)c(=O)n1	inactive
O=c1ccc2ccccc2o1	inactive
Cc1ccccc1C(OCCN(C)C)c1ccccc1 (stereo not given)	inactive
Nc1ccc(S(=O)(=O)Nc2nccs2)cc1	inactive
COc1c2occc2cc2ccc(=O)oc12	inactive
O=NO	inactive
CCCN(CCC)S(=O)(=O)c1ccc(C(=O)O)cc1	inactive
O=C(O)c1[nH]n(-c2ccc(S(=O)(=O)O)cc2)c(=O)c1N=Nc1ccc(S(=O)(=O)O)cc1	inactive

SMILES	Potency
O=C(O)c1cccc([N+](=O)[O-])c1	inactive
O=C(O)CCCCCCCC(=O)O	inactive
Cn1cc[nH]c1=S	inactive
CC(O)CN(CCN(CC(C)O)CC(C)O)CC(C)O (stereo not given)	inactive
COC(=O)[C@H](Cc1ccccc1)NC(=O)[C@@H](N)CC(=O)O (H-Asp-Phe-OMe)	inactive
O=C1NC(=O)c2ccccc21	inactive
Cc1cc(=O)[nH]c(=S)[nH]1	inactive
Oc1ccc(/C=C/c2cc(O)cc(O)c2)cc1	inactive
NC(N)=NC(=O)c1nc(Cl)c(N)nc1N	inactive
CCCC(O)C(CC)CO (stereo not given)	inactive
CCCNC(=O)NS(=O)(=O)c1ccc(Cl)cc1	inactive
O=S(=O)(O)NC1CCCCC1	inactive
O=C(O)CCC(=O)O	inactive
O=c1cc[nH]c(=S)[nH]1	inactive
c1ccc2[nH]ccc2c1	42.9 µM (active) and inactive
NNC(=O)c1ccncc1	inactive
NC(=O)NC1NC(=O)NC1=O (stereo not given)	inactive
CC(O)C(=O)O (stereo not given)	inactive
Cc1ccc(C)c(OCCCC(C)(C)C(=O)O)c1	inactive
NS(=O)(=O)c1cc(C(=O)O)c(NCc2ccco2)cc1Cl	inactive
